Drawing on PubChem BioAssay, this text covers z-score and composite z-score for 13 compounds.

Assay [1] can be described thus: optical density shifts of acrAB sulA E. coli – strain DRC41, OD650, 48 h, E. coli filamentation inducer project, primary screen (AID 1152).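 Note: E. coli MC1000 strain DRC41 lacking acrAB efflux pump and sulA.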 The conditions noted are these: higher = more signal, called active from +8 up or from −8 down.
Assay [2] can be described thus: probe aLefty1 binding on compound microarray – biochemical, small-molecule microarray, 635/667 nm fluorescence, primary screen (AID 1153).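 Note: score merges spot fluorescence with signal-to-noise ratio from the scanned slide images.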 The conditions noted are these: higher = more signal.
The nature of assay [3]: plasmodial surface anion channel blockers, osmotic lysis – cell-based, P. falciparum Indochina, OD700, 1 h, primary screen (AID 1154). The conditions noted are these: P. falciparum Indochina infected RBC osmotic lysis, higher = more signal, called active from +8 up or from −8 down.
Assay [4] can be described thus: plasmodial surface anion channel blockers, osmotic lysis – cell-based, P. falciparum Indochina, OD700, 2 h, primary screen (AID 1155).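 Note: lysis reports solute entry through the parasite surface anion channel PSAC.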 The conditions noted are these: P. falciparum Indochina infected erythrocytes, higher = more signal, called active from +8 up or from −8 down.
A short description of assay [5]: changes in parasitized red cell lysis, either direction – P. falciparum Indochina, OD700, 3 h, PSAC antagonist project, primary screen (AID 1156). The conditions noted are these: P. falciparum-infected erythrocytes, osmotic lysis, higher = more signal, called active from +8 up or from −8 down.
Assay [6] is described as follows: plasmodial surface anion channel blockers, osmotic lysis – cell-based, P. falciparum Indochina, OD700, 18 h, primary screen (AID 1157). The conditions noted are these: P. falciparum Indochina infected erythrocytes, osmotic lysis OD700, 18 h; higher = more signal, called active from +8 up or from −8 down.
Assay [7] in a line: S6 kinase pathway phospho-S6 level changes – cell-based, A549, cytoblot, luminescence, serum-stimulated, primary screen (AID 1158).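 Note: serum-stimulated A549 lung adenocarcinoma cells; signal is phosphorylated S6 detected by cytoblot immunostaining with HRP secondary.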 As to conditions: 5 h, higher = more signal.
The target of assay [8] is NADPH oxidase 2 (Homo sapiens) (UniProt P04839). In words: compounds shifting NOX2 Amplex Red fluorescence – cell-based, HEK293-NOX2, PMA-stimulated, NOX inhibitor project, primary screen (AID 1159). Note: test concentration not given here. As to conditions: 45 min, higher = more signal, called active from +8 up or from −8 down.
Chain of NADPH oxidase 2 (Homo sapiens) (P04839 whole entry, looked up): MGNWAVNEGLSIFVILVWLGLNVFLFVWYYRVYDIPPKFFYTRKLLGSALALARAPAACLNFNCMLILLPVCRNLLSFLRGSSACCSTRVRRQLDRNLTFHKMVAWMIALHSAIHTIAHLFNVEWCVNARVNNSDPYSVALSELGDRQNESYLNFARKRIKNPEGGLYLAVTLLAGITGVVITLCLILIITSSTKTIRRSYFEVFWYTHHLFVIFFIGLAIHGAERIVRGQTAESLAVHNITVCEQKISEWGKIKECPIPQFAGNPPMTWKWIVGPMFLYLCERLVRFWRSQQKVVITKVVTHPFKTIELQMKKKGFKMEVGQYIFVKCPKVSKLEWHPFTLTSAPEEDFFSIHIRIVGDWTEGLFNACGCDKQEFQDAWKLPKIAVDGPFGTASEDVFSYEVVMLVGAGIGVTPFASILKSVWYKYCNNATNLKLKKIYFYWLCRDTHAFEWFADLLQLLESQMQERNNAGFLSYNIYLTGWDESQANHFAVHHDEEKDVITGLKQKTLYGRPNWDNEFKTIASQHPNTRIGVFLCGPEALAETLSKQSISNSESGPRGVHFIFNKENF
In assay [9] the target is NADPH oxidase 4 (Homo sapiens) (UniProt Q9NPH5). In words: compounds shifting NOX4 Amplex Red fluorescence – cell-based, HEK293-NOX4, tetracycline-induced, NOX inhibitor project, primary screen (AID 1160). As to conditions: HEK293-NOX4, Amplex Red H2O2 fluorescence, 45 min; higher = more signal, called active from +8 up or from −8 down.
Chain of NADPH oxidase 4 (Homo sapiens) (Q9NPH5 whole entry, looked up): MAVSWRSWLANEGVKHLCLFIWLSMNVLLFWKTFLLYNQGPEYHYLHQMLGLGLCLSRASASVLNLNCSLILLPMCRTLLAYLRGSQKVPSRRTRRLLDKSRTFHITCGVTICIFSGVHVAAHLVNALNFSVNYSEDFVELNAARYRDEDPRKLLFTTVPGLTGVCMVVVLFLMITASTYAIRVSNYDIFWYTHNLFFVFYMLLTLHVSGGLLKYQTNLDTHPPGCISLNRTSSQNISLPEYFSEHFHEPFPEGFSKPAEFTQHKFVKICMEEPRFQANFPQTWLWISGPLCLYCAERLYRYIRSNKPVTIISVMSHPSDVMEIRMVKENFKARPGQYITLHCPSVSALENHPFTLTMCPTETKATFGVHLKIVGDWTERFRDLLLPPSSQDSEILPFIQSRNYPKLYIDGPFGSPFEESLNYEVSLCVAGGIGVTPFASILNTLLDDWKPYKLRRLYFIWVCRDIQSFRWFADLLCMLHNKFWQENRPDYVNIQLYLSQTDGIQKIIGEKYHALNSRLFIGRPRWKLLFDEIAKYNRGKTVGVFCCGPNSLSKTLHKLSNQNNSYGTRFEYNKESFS
The target of assay [10] is NADPH oxidase 5 (Homo sapiens) (UniProt Q96PH1). In words: compounds shifting NOX5 Amplex Red fluorescence – cell-based, HEK293-NOX5, NOX inhibitor project, primary screen (AID 1161). The conditions noted are these: HEK293-NOX5, ionomycin, 45 min, higher = more signal.
Chain of NADPH oxidase 5 (Homo sapiens) (Q96PH1 whole entry, looked up): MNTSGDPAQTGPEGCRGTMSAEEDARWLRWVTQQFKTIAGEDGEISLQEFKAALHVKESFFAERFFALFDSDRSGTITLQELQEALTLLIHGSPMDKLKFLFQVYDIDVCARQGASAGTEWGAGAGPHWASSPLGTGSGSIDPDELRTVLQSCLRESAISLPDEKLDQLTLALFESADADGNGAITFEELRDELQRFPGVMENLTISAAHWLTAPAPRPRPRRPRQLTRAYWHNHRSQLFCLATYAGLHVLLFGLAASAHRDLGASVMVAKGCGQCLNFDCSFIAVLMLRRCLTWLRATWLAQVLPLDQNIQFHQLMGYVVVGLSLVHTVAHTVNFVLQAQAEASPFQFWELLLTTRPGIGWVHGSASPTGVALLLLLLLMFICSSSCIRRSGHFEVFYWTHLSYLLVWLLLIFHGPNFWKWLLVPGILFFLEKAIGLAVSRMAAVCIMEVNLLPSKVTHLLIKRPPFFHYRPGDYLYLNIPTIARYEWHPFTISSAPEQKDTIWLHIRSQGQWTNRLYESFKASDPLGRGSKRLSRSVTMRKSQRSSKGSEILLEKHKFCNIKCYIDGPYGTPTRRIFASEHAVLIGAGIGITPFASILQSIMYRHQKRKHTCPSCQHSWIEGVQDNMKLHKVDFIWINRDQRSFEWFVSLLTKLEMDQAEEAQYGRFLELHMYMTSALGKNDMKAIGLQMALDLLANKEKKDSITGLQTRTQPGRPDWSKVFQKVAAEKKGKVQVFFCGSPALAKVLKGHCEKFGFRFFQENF

Calls of active or inactive are those of the source.

As for `C=CCC(OC(C)=O)[C@@H]1[C@@H](N(Cc2cccc3ccccc23)C(=O)Cc2ccc(F)cc2)c2cc(OCCCO)ccc2N1C(=O)c1ccc(-c2ccccc2)cc1` (stereo not given in full), the z-score was 0.341 (inactive) in assay [1]; 0.616 (inactive) in assay [3]; 0.743 (inactive) in [4]; -0.402 (inactive) in [5]; -0.278 (inactive) in assay [6]; -0.18 in [7]. Further, the z-score in [8] is 0.227 (inactive); in [9] it was 0.795 (inactive); in assay [10], 1.77. The composite z-score in [2] is 0.0184.

Consider `C=C(CCCC)C(=O)CC[C@H](OC(C)=O)c1ccc(OCCO)cc1`, for which the z-score is 2.2 (inactive) in assay [1]; 11.3 (active) in [3]; 0.316 (inactive) in assay [4]; 1.61 (inactive) in assay [5]; -0.623 (inactive) in assay [6]; 2 in [7]. Besides, the z-score in [8] was -3.16 (inactive); in assay [9], -1.5 (inactive); in [10] it was -3.11. In assay [2], this compound had a composite z-score of -0.316.

Regarding `C=CCN1C(=O)[C@]2(O[C@H](CCO)[C@@H]([Si](C)(C)c3ccc(OC)cc3)[C@@H]2C)c2cc(N3C(=O)COc4ccccc43)ccc21`, the z-score in [1] was 0.512 (inactive); in assay [3] it was 6.04 (inactive); in assay [4], 2.56 (inactive); in assay [5] it was -0.398 (inactive); in assay [6], 0.742 (inactive); in [7], 2.03. Besides, the values for the z-score in assay [8], in assay [9] and in assay [10] were 0.617 (inactive), 0.0613 (inactive) and -1.94, respectively. For the same compound, the composite z-score in assay [2] turned out to be 0.142.

For `COc1ccc([Si](C)(C)[C@@H]2[C@@H](CCn3cc([C@H](O)c4ccccc4)nn3)O[C@]3(C(=O)N(c4ccccc4)c4ccccc43)[C@H]2C)cc1`, the z-score is 0.424 (inactive) in assay [1]; 3.15 (inactive) in assay [3]; -1.51 (inactive) in assay [4]; 3.03 (inactive) in assay [5]; -1.63 (inactive) in assay [6]; 0.751 in assay [7]. Further, the z-score in assay [8] is -0.0239 (inactive); in [9], 0.276 (inactive); in [10], 0.506. In [2], this compound came in with a composite z-score of -0.348.

Turning to `O=C(N1CCOCC1)[C@@]1(CCS(=O)(=O)c2ccccc2)N=C(c2ccc(OCCCO)cc2)O[C@H]1c1ccccc1`, the z-score in [1] is 0.276 (inactive); in [3] it was 30.2 (active); in [4] it was 27.8 (active); in assay [5], 0.265 (inactive); in assay [6] it was 5.34 (inactive); in assay [7], -0.679. The z-score in [8] was 0.386 (inactive); in assay [9], 1.75 (inactive); in assay [10] it was 1.97. The compound further came in with a composite z-score in [2] of 0.446.

In the case of `COc1cc(C(O)C2C=CC3C(=O)N(Cc4ccccc4)C(=O)C3N2n2cnnc2)cc(OC)c1OC` (stereo not given), the z-score in [1] was 1.31 (inactive); in [3], 1.15 (inactive); in assay [4], -0.129 (inactive); in assay [5], -0.666 (inactive); in assay [6], -1.04 (inactive); in [7] it was 0.866. The results for the z-score in [8], in [9] and in [10] were 1.24 (inactive), -0.564 (inactive) and -0.665, respectively. Also, the composite z-score in assay [2] came out at 0.431.

As for `CN1C(=O)[C@@]2(Cc3ccccc3)N=C(c3ccc(OCCCO)cc3)O[C@H]2c2ccccc21`, the z-score was -0.0237 (inactive) in [1]; 31.8 (active) in assay [3]; 30.4 (active) in assay [4]; 2.93 (inactive) in [5]; 2.65 (inactive) in assay [6]; 0.385 in assay [7]. Also, the figures for the z-score in assay [8], in assay [9] and in assay [10] were -1.74 (inactive), 0.151 (inactive) and -1.64, respectively. In assay [2], this compound gave a composite z-score of 0.501.

As for `O=C1O[C@H](c2ccccc2)[C@H](c2ccccc2)N2[C@H]1[C@@H](C(=O)N1CCCCCCC1)[C@]1(C(=O)Nc3ccc(C#CC4(O)CCCCCC4)cc31)[C@H]2c1ccc(O)cc1`, the z-score was 0.507 (inactive) in [1]; 0.839 (inactive) in [3]; 0.222 (inactive) in assay [4]; 1.34 (inactive) in [5]; 0.491 (inactive) in [6]; 0.148 in assay [7]. The z-score in assay [8] is 1.33 (inactive); in assay [9], 0.803 (inactive); in [10], 1.17. The composite z-score in assay [2] worked out at 2.47.

For the compound `COCCOC(=O)N1C(=O)[C@@]2(c3ccccc31)[C@H](c1ccccc1OCCO)N1[C@H](c3ccccc3)[C@H](c3ccccc3)OC(=O)[C@H]1[C@@H]2C(N)=O`, the z-score in [1] is -0.714 (inactive); in assay [3] it was 3.59 (inactive); in assay [4], 1.18 (inactive); in assay [5] it was -0.463 (inactive); in [6] it was 0.689 (inactive); in assay [7], 0.231. For the same compound, the z-score in assay [8] is 1.88 (inactive); in assay [9] it was 0.787 (inactive); in assay [10], 0.212. For the same compound, the composite z-score in [2] is 0.221.

Take `NCCCCCNC(=O)[C@@H]1C[C@@H]2C(=O)N3CCC[C@H]3C(=O)N2[C@@H]1c1ccc(O)cc1`: the z-score in assay [1] is 0.524 (inactive); in assay [3], 1.9 (inactive); in assay [4] it was 0.106 (inactive); in assay [5], -0.696 (inactive); in assay [6], 0.277 (inactive); in assay [7], -0.596. The z-score is 0.105 (inactive) in assay [8], -1.53 (inactive) in assay [9] and 0.0464 in assay [10]. This compound showed a composite z-score in assay [2] of 1.08.

Consider `COCCOC(=O)N1C(=O)[C@@]2(c3cc(C#CCCO)ccc31)[C@H](C(=O)N1CCCCCCC1)[C@H]1C(=O)O[C@H](c3ccccc3)[C@H](c3ccccc3)N1[C@@H]2c1ccccc1OCCO`, for which the z-score in [1] was -0.82 (inactive); in assay [3] it was 0.56 (inactive); in [4] it was 0.654 (inactive); in [5], 0.0531 (inactive); in assay [6] it was 0.336 (inactive); in assay [7] it was -0.319. The z-score in assay [8] was 1.96 (inactive); in assay [9], 0.843 (inactive); in assay [10] it was 1.73. Moreover, in assay [2], the composite z-score is 2.52.

On to `CCOC(=O)C1=CCC(c2ccccc2)N(S(=O)(=O)c2ccc([N+](=O)[O-])cc2)C1` (stereo not given), for which the z-score in assay [1] was -0.72 (inactive); in assay [3], 2.62 (inactive); in [4], 0.987 (inactive); in assay [5], 1.4 (inactive); in assay [6], 0.46 (inactive); in assay [7], -0.412. The results for the z-score in assay [8], in assay [9] and in [10] were 0.528 (inactive), -0.114 (inactive) and -0.023, respectively. The same compound came in with a composite z-score in [2] of 0.0451.

Regarding `CC1CC/C=C\[C@H]2OC34C=CCN(C(C)(C)C)C(=O)[C@H]3N(C(CO)C(C)C)C(=O)[C@@H]4C2C(=O)O1` (stereo not given in full), the z-score is -0.281 (inactive) in [1]; 0.462 (inactive) in [3]; 0.451 (inactive) in assay [4]; 0.44 (inactive) in [5]; 0.404 (inactive) in assay [6]; -0.248 in [7]. Besides, the values for the z-score in [8], in assay [9] and in [10] were 1.31 (inactive), -0.568 (inactive) and 2.34, respectively. In assay [2], this compound yielded a composite z-score of -0.142.
